Screening data deposited in PubChem BioAssay by National Center for Advancing Translational Sciences (NCATS).
BAZ2B inh = BAZ2B (human) inhibition; AlphaScreen BAZ2B-H3K14Ac peptide displacement; Potency, µM (top dose mostly 114 µM), inactives show top-dose activity change, negative = inhibition, hits mostly inhibitors; 360,000 compounds, 4.4% hits; note: % is set by controls: 0 for no effect and ±100 for the full control effect; nearly all actives have a fitted effect of over 60% in size
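Complex of BAZ2B and biotin-H3K14Ac (50 nM apiece) forms over 30 min at RT, then faces library compounds up to 110 uM for another 30 min; AlphaScreen beads added, 20 min dark incubation, luminescence read.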
G9a inh = blocks human histone lysine methyltransferase G9a; Potency, µM (highest dose often 102 µM), for inactives: at the top dose activity, negative = inhibition, actives largely listed as inhibitors; G9a H3K9 monomethylation, AlphaScreen, 2 h; 350,000 compounds, 8.8% hits; note: % is set by controls: 0 for no effect and ±100 for the full control effect; nearly all actives have a fitted effect of over 75% in size
Target sequence (Q96KQ7 913-1193 limits assumed): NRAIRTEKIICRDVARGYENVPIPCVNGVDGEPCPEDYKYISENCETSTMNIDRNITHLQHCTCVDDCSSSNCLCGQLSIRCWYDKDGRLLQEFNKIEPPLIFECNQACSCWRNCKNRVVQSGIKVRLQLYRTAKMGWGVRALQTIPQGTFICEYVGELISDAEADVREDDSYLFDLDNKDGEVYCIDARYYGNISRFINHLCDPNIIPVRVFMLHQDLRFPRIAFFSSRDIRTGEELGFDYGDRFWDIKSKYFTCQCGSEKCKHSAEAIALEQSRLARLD
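Readings reflect AlphaScreen signal from monomethyl-H3K9 antibody detection. HMT at 20 nM; substrate b-H3K9 500 nM; cofactor SAM 20 uM; 2 h RT reaction; compounds tested as titrations in qHTS with 15 min preincubation.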
HP1b binding inh = inhibitors of HP1-beta chromodomain binding to methylated histone tails. AID 540317. AlphaScreen HP1-beta / biotin-H3K9me3 peptide binding. P83916. Potency, µM (series often up to 114 µM), without a hit: top-dose activity change, negative = inhibition, actives largely listed as inhibitors. 390,000 compounds, 0.56% hits; note: nearly all actives have a fitted effect of over 70% in size
Target sequence (P83916 whole entry, looked up): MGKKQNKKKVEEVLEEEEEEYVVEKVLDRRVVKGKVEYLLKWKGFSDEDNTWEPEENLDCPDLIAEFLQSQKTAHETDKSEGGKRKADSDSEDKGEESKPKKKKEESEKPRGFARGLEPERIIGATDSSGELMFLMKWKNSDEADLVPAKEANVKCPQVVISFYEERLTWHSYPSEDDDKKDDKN
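HP1-beta protein (50 nM final) preincubated 30 min at room temperature with biotinylated H3(1-18)K9me3 peptide (50 nM) in PBS pH 7.4, 0.01% Tween-20, then compound added for 30 min. AlphaScreen streptavidin donor/nickel chelate acceptor beads (10 ug/mL final), 30 min dark, luminescence read.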
L3MBTL1 block = blocks human L3MBTL1; Q9Y468; AlphaScreen L3MBTL1–H3K9me1 peptide binding; Potency, µM (highest dose often 57.1 µM), for the others: top-dose activity, negative = inhibition, actives largely listed as inhibitors; 230,000 compounds, 0.66% hits; AID 485360; note: % is set by controls: 0 for no effect and ±100 for the full control effect; nearly all actives have a fitted effect of over 60% in size
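AlphaScreen proximity signal between nickel-chelate acceptor and streptavidin donor beads (final 10 ug/mL) reports binding of 50 nM L3MBTL1 to 75 nM biotin-H3 K9me1 peptide; complex incubated with compounds 30 min at room temperature; cefsulodin titration as control.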
JMJD2A Tudor = JMJD2A Tudor domain (human) inhibition. O75164. AlphaScreen JMJD2A-Tudor / H3K4me3 peptide binding. Potency, µM (titrated, usually from 114 µM), for inactives: top-dose activity change, negative = inhibition, usual class: inhibitors. 390,000 compounds, 4.4% hits; note: % is set by controls: 0 for no effect and ±100 for the full control effect; nearly all actives have a fitted effect of over 50% in size
Sfp PPTase inh = Sfp phosphopantetheinyl transferase inhibition | Potency, µM, without a hit: largest response in the series, negative = inhibition, most hits filed as inhibitors | Biochemical Sfp PPTase activity, qHTS | Q9F4F7 | 310,000 compounds, 3.5% hits | AID 1490;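 note: the enzyme is Sfp with the accession as filed and its product quenches rhodamine fluorescence; 0% = enzyme reaction without inhibitor and -100% = no enzyme wells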
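Buffer: 50 mM Hepes-Na pH 7.6, 10 mM MgCl2, 0.01% Nonidet P-40, 0.01% BSA. Enzyme 15 nM, pre-exposed to compound 15 min; substrates then added and fluorescence change tracked over 30 min.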
The depositor's hits bear a star; u = inconclusive; x = no result shown; [ ] = remark or other dose. Hits are enriched below; roughly 12% of the tested compounds scored in any of these assays. Calls come from the whole dose curve; as a rule, active = well fitted curve in the direction sought with a large enough effect; inconclusive = small, poorly fitted or top-dose-only effect, or another doubt; inactive = no such curve, though single readings can be large; an effect the other way counts as inactive or inconclusive. Potency is the fitted concentration of half-maximal effect.

SMILES	BAZ2B inh	G9a inh	HP1b binding inh	L3MBTL1 block	JMJD2A Tudor	Sfp PPTase inh
COc1ccc(C(=O)Nc2ccc(/C(C)=N/NC(=O)c3ccncc3)cc2)cc1	50µM*	22µM*	x	x	x	50µM*
Cc1ccccc1C1C=C(c2ccc(Cl)cc2)Nc2nnnn21 (centres undefined)	5%	-9%[59 µM]	37%	x	6%	x
O=C(O)c1c2c(nc3ccc(F)cc13)CCC2	6%	-22%[59 µM]	14%	-1%	-12%	10%
N#CC1=C(SCC(=O)c2ccccc2)NC2=C(C(=O)CCC2)C1c1ccco1 (centres undefined)	u	u	-2%	u	u	32µM*
C=CCNC(=S)NS(=O)(=O)c1cccs1	-24%	18µM*	-11%	-2%	-28%	22µM*
Cc1ccc(CNc2ccc3c(c2)OCO3)cc1	50µM*	u	-24%	x	45µM*	56µM*
CC1=C(c2ccc(C(C)C)cc2)S(=O)(=O)N=C1N1CCN(C(=O)c2ccco2)CC1	-18%	14%	-3%	x	45µM*	5%
COCCN(C(=O)Cc1cccs1)c1nnc(-c2ccncc2)s1	79µM*	u	5%	x	-24%	7%
O=C(c1ccccc1)N1CCCC(C(=O)N2CCN(c3ccccc3)CC2)C1 (centres undefined)	-3%	u	-3%	4%	50µM*	21%
CCCN1CCN(C(=O)c2ccc(-c3ccc([N+](=O)[O-])cc3)o2)CC1	0%	u	-11%	-8%	-24%	x
O=C(c1cccs1)N1CCN(Cc2ccccc2)CC1	0%	-2%[59 µM]	19%	3%	0%	28%
CCCC[C@H](O)c1ccccc1	x	-18%[12.7 µM]	x	x	x	21%
Cc1ccc(NC(=S)NCc2ccccn2)cc1	-8%	11%[0.501 µM]	10%	6%	u	-29%
CC(SCc1cn2cc(Cl)ccc2n1)C(=O)O (centres undefined)	-24%	u	0%	4%	50µM*	-1%
O=C(/C=C\Nc1cccc(F)c1)c1cccs1	16%	-7%[59 µM]	85%	-2%	-1%[11.4 µM]	-7%
CN(C)C(=O)c1ccc(-c2nc(N3CCOCC3)c3ccccc3n2)cc1	x	5%[0.501 µM]	x	x	x	7%
N#C/C(=C/c1ccc(OCc2ccc(C(=O)O)cc2)c(Br)c1)c1cccc(F)c1	u	-51%	5%	x	56µM*	-10%
Cc1ccc(N=Nc2ccc(O)cc2)c(Br)c1	45µM*	x	u	u	35µM*	-7%
CCOc1ccc(C2CC(=O)NC(SCC(=O)OC)=C2C#N)cc1 (centres undefined)	9%	71µM*	36%	x	-11%	10%
CCC(=O)N1CCc2cc(Br)cc(S(=O)(=O)N3CCC(C(=O)N(CC)CC)CC3)c21	-2%	7%[59 µM]	19%	x	-7%	x
CCSc1nc2sc3c(c2c(=O)n1-c1ccc(C)cc1)CCCC3	-1%	-6%[59 µM]	19%	x	-18%	x
Cc1cc2c(nc1C)CCCCN2C[C@H](O)CN1CCCc2nc(-c3ccc(Br)cc3)ccc21	x	x	x	x	x	0%
Cc1cc(C)c(NC(=O)CSc2cn(CC(=O)N3CCOCC3)c3ccccc23)c(C)c1	-29%	-11%[59 µM]	51%	x	-10%	x
O=C(CCl)NC1CCCc2ccccc21 (centres undefined)	4%	6%	-11%	4%	50µM*	5%
O=C(Cn1cnc([N+](=O)[O-])n1)N/N=C/c1cccc2ccccc12	-2%	45µM*	0%	2%	-20%	6%
SMILES	BAZ2B inh	G9a inh	HP1b binding inh	L3MBTL1 block	JMJD2A Tudor	Sfp PPTase inh
CCCCC[C@H](O)/C=C/C=C\CCCCCCCC(=O)O	x	32%[59 µM]	x	x	x	0%
O=C(CSc1ccc2c(c1)OCCO2)Nc1ccc(Br)cn1	6%	45µM*	57%	x	8%	1%
CN(C)c1ccc(CN(CC2CCCO2)C(=O)COc2ccccc2Cl)cc1 (centres undefined)	40µM*	13µM*	u	x	45µM*	x
O=C(O)CCc1ccc(-c2ccccc2)n1-c1cccc(O)c1	-35%	u	-6%	-11%	u	-17%
CCc1nc(C)cn1S(=O)(=O)c1ccc(Cl)c(Cl)c1OC	-33%	-21%[59 µM]	11%	x	-12%	x
C[C@@H](C(=O)Nc1ccc2ccccc2c1)[C@H]1C[C@]1(C)[C@H](NS(=O)(=O)c1ccc2ccccc2c1)c1ccccc1	x	x	x	x	x	13%
CCOC(=O)c1ccc(NC(=O)CN2C(=O)CN(C(C)=O)C2=S)cc1	-2%	x	20%	40%	-5%	-1%
COc1cccc(CNc2ccc3[nH]c(=O)[nH]c3c2)c1OCc1ccccc1Cl	13µM*	x	u	u	40µM*	u
CCSc1nn(CC(=O)Nc2cccc(Cl)c2)c(N)c1S(=O)(=O)c1ccc(OC)cc1	-20%	-23%[59 µM]	-17%	x	-33%	x
CCOC(=O)N1CCN(Cc2nc3cc(NC(C)=O)ccc3n2C(C)C)CC1	u	-48%[59 µM]	34%	x	50µM*	x
CC1=NN(c2ccc(C(F)(F)F)cn2)C(=O)C1	8.9µM*	-7%	40%	u	79µM*	-2%
CCCN(CCC)CCCNC(=O)c1cn(-c2ccc(OC)cc2)c(=O)c2ccccc12	1%	7%	48%	x	-1%	1%
O=C1c2cccnc2C(=O)N1C1CCCCC1	79µM*	108%[59 µM]	31%	2%	-8%	23%
O=C(O)C12CC3CC(C1)CC(n1ncc(NCc4ccco4)c(Cl)c1=O)(C3)C2	-2%	79µM*	14%	-7%	-5%	35µM*
NCC(c1ccco1)c1c[nH]c2ccccc12 (centres undefined)	-9%	-5%[59 µM]	14%	-4%	-23%	16%
CCOc1ccc2nc(N3C(=O)CNC3=S)sc2c1	-21%	8%	32%	x	-15%	-13%
Cc1ccc(C)c(NC(=O)CSc2nncn3c2cc2sccc23)c1	-34%	-30%[59 µM]	35%	x	-14%	x
O=C(NCCc1ccccc1)c1cc(-c2cccc(Cl)c2)on1	2%	-23%[59 µM]	31%	x	-8%	x
